MARV entry inh – qHTS for inhibitors of binding or entry into cells for Marburg Virus | Marburg virus pseudotyped entry inhibition, cell reporter | Potency, µM (titrated, usually from 37.8 µM), without a hit: at the highest dose activity change, negative = inhibition, most hits filed as inhibitors | hit rate 1.8% among 300,000; calls by dose curve; tested in HEK293 cells; also: potency is read from the fitted curve at half-maximal effect
Lassa entry inh – qHTS for Inhibitors of binding or entry into cells for Lassa Virus; Lassa virus pseudotype entry inhibition, cell reporter; Potency, µM (doses to about 37.9 µM), for inactives: at the top dose activity change, negative = inhibition, hits mostly inhibitors; hit rate 1.2% among 300,000; AID 540256, 2011; calls by dose curve; tested in HEK293 cells; also: potency is read from the fitted curve at half-maximal effect; nearly all actives have a fitted effect of over 50% in size
FMDV inh – High Throughput Screening for Foot and Mouth Disease Virus Antivirals; FMDV antiviral cell-based qHTS; Potency, µM (series often up to 57.9 µM), for inactives: top-dose activity change, negative = inhibition, most hits filed as inhibitors; AID 1159524, 2015; hit rate 1.2% among 410,000; calls by dose curve; tested in HEK293T cells; also: read-out not given here; potency is read from the fitted curve at half-maximal effect; nearly all actives have a fitted effect of over 45% in size
Vaccinia Venus – qHTS for Stage-Specific Inhibitors of Vaccinia Orthopoxvirus: Venus Reporter Primary qHTS; hit rate 0.46% among 330,000; Vaccinia virus Venus reporter expression, fluorescence; Potency, µM (series often up to 36.5 µM), for inactives: at the top dose activity change, negative = inhibition, usual class: inhibitors; calls by dose curve; tested in A549 cells; also: potency is read from the fitted curve at half-maximal effect; nearly all actives have a fitted effect of over 30% in size
Vaccinia mCherry – qHTS for Stage-Specific Inhibitors of Vaccinia Orthopoxvirus: mCherry Reporter Primary qHTS. Vaccinia virus mCherry reporter infection, fluorescence. Potency, µM (series often up to 36.5 µM), without a hit: top-dose activity change, negative = inhibition, actives largely listed as inhibitors. hit rate 0.63% among 310,000. AID 720579, 2013; calls by dose curve; tested in A549 cells; also: potency is read from the fitted curve at half-maximal effect; nearly all actives have a fitted effect of over 35% in size
HCMV antiviral – qHTS Assay for inhibitors of the human cytomegalovirus (HCMV) | activity change, negative = inhibition, % at 57.5 µM | AID 1259415, 2018 | hit rate 4.5% among 410,000 | HFF cells, HCMV-luciferase reporter, 72 h; active compounds read low; in the data active = activity change below about -60%; inconclusive = no clear call, values can overlap the other calls; inactive = above about -39%
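Steps: HFFs plated, 16 h 37C; compounds added; HCMV-luciferase added to MOI 1 PFU/cell; 72 h 37C; OneGlo reagent, 5 min room temperature; luminescence read, normalized to controls.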
Starred values were filed as active, the others as inactive; i = inactive; ? = inconclusive; . = not tested or not shown; ! = repeats disagree; [ ] = dose if it differs, or a comment. This is a sample that favours compounds with a hit; in the whole collection about 6.5% have one here. % is scaled to controls: 0 for no effect and ±100 for the full control effect.

SMILES	MARV entry inh	Lassa entry inh	FMDV inh	Vaccinia Venus	Vaccinia mCherry	HCMV antiviral
O=C(/C=C/c1ccc([N+](=O)[O-])cc1)c1ccccc(=O)c1O	?	?	13µM*	-28%	?	-95*
CCS(=O)(=O)c1ncc(Cl)c(C(=O)N2CCN(c3cccc(Cl)c3)CC2)n1	5.6µM*	?	14µM*	-19%[7.34 µM]	-13%[7.34 µM]	-101*
COc1ccc(N(CC(=O)N2CCN(c3cccc(Cl)c3)CC2)S(=O)(=O)c2c(C)noc2C)cc1	-8%[46.1 µM]	?	-24%	-14%	-21%	-67*!
CCOC(=O)c1c(NC(=O)c2ccco2)n(C2CCCCC2)c2nc3ccccc3nc12	-2%	?	.	5%	-7%	-23
COc1ccc(Cn2nnnc2C(c2ccc(F)cc2)N2CCN(C3CCCC3)CC2)cc1 (configuration not stated)	10µM*	?	-10%	?	.	38
CC(C)C(c1nnnn1Cc1ccc(F)cc1)N1CCN(C2CCCC2)CC1 (configuration not stated)	3%[46.1 µM]	?	8%	-2%	-14%	-10
Brc1ccc(-c2csc(Nc3nc(-c4ccc(Br)cc4)cs3)n2)cc1	-18%[46.1 µM]	-12%[46.1 µM]	-1%	-10%	?	-87*
CCOc1cc2c3c(c1)C(C)=CC(C)(C)N3C(=O)C2=O	.	.	28%	.	.	-63*
COc1ccc2[nH]c(=O)c(CN(Cc3cccs3)C(=S)Nc3cccc(C)c3)cc2c1	4.5µM*	?	-30%	-12%	-15%	-66*
CCOC(=O)c1ccc(NC(=O)c2ccc(C)c(S(=O)(=O)N3CCOCC3)c2)cc1	2.8µM*	?	14µM*	?	?	?
COc1cccc(NC(=O)COC(=O)c2cc(S(=O)(=O)N3CCOCC3)ccc2C)c1	18µM*	-18%	-9%	-21%	i	22
CCOC(=O)c1c(C)[nH]c(C(=O)N/N=C\c2ccccc2Cl)c1C	-27%	?	-17%	?	?	-99*
COc1ccc([N+](=O)[O-])cc1NC(=O)C(C)OC(=O)c1ccccc1C(=O)c1ccc(Cl)cc1 (configuration not stated)	-27%	?	24%	-3%	-14%	-65*
NS(=O)(=O)c1ccc(N=Nc2ccc(O)c3ncccc23)cc1	.	.	-16%	10µM*	?	-97*
CC(CNC(=O)c1ccc2c(c1)nc1n2CCCCC1)c1ccccc1 (configuration not stated)	.	?	10%	-13%	-12%	-22
CCCC(=O)Nc1ccc2nn(-c3ccc(CC)cc3)nc2c1	?	19%[46.1 µM]	54%	9%	-6%	67
CC1=C[C@@H](C)O[C@@]2(C1)C(=O)Nc1cccc(Br)c12	1%[14.2 µM]	?	.	.	.	.
CC(=O)N1CCC(=NNc2nc3ccccc3[nH]2)CC1	?	0%[46.1 µM]	14%	-3%	-19%	-15
O=c1[nH]c(SCc2nc3ccccc3c(=O)n2-c2ccccc2C(F)(F)F)nc2ccccc12	4%	-22%	18µM*	-14%	-18%	?
CC(=O)N1c2ccc(S(=O)(=O)N3CCCC(C(=O)Nc4cc(C)cc(C)c4)C3)cc2CC1C (configuration not stated)	.	.	-18%	?	-20%	8
COc1ccc(CCNC(=O)c2ccc(OCc3c(C)noc3C)cc2)cc1OC	.	.	?	.	.	-5
C=C1CC(Cn2cc(Br)c(=O)[nH]c2=O)(c2ccc(-c3ccccc3)cc2)OC1=O (configuration not stated)	?	?	?	7.9µM*	2.8µM*	-97*
COc1cc(/C=C2\C[C@H]3[C@@H]4CC=C5C[C@@H](N6CCCC6)CC[C@]5(C)[C@H]4CC[C@]3(C)[C@H]2O)cc(OC)c1OC	10µM*	-28%	-2%	-9%	-10%	8
Cn1cc(CCCBr)c2ccccc21	.	.	.	.	.	10
CCOC(=O)N/N=C1/C[C@@H](O)[C@@H](O)[C@@H]2[C@@H]3C(=O)N(Cc4ccc5c(c4)OCO5)C(=O)[C@H]3CC[C@@H]12	-22%[14.2 µM]	.	.	.	.	.
Cc1nc2ccc(C(=O)N3CCc4c(cnc(C)c4CNC(=O)/C=C/c4cccs4)C3)cc2nc1C	.	.	4%	-14%	0%	.
Fc1ccccc1CNC(=S)Nc1cccc(C(F)(F)F)c1	?	?	-5%	?	?	-79*
